# In all, about 320,000 compounds went through this assay and about 2,100 (0.66%) were called active. Inconclusive results (about 53%) are left out. Calls come from the whole dose curve; as a rule, active = well fitted inhibition curve with a large enough effect in the signal ratio, with a control signal flat (not every such curve was filed as active); inconclusive = small, poorly fitted or top-dose-only effect, or effect the other way, or a change in a side signal; inactive = flat fitted curve, though single readings scatter; the % refers to the signal ratio. For the sample, actives were picked, then their nearest neighbours and some compounds at random.
# Test: qHTS Assay for Lipid Storage Modulators in Drosophila S3 Cells;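 for cell number change: cells counted by Cell Tracker Red CMTPX staining in the red channel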; for lipid storage change, negative = inhibition: % is set by controls: 0 for no effect and ±100 for the full control effect
# Details: BODIPY lipid droplet fluorescence, 18-24 h, cells fed with added oleic acid; cell number change: measured here: cell count max response; series mostly up to 46.1 µM; lipid storage change, negative = inhibition: at the top concentration
# Summary of the method: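 Drosophila S3 cells got compounds at several concentrations plus oleic acid (400 uM solution). Laser-scanning cytometry with 488 nm excitation read lipid droplets at 500-530 nm and cells at 575-640 nm. Percent activity was relative to 20 uM Triacsin C.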
# Potency is the fitted concentration of half-maximal effect.
SMILES,"lipid storage change, negative = inhibition",cell number change [%],outcome,Potency
Cc1ccc(S(=O)(=O)N2CCN(C(=O)CN3CCc4ccccc4C3)CC2)cc1,,21.3,inactive,
COc1ccccc1/C=C/C1C(C(=O)OCC(C)C)=C(C)N=C2SCCC(=O)N21 (stereo unspecified),3.95% (inactive),9.42,,
Cc1ccccc1NC(=O)c1ccc2ccccc2c1,5.74% (inactive),14.2,,
Cc1cc(-c2ccc(C)c(S(=O)(=O)NCCC(C)N3CCCCCC3)c2)on1 (stereo unspecified),-5.57% (inactive),3.3,,
O=C(NNC(=O)c1ccc2ccccc2n1)c1ccc(O)cc1,,-5.74,inactive,
CN1C(CC(=O)c2ccccc2)CCCC1CC(O)c1ccccc1 (stereo unspecified),,-3.64,,18.4 µM (active)
Cc1ccc(NC(=O)c2c(F)cccc2Cl)cc1NS(C)(=O)=O,,5.84,inactive,
O=C(Nc1cccnc1)c1ccc([N+](=O)[O-])o1,,,inactive,
O=C(Nc1ccc(N2CCCC2)c(Cl)c1)c1ccco1,15.6% (inactive),-15.9,,
Cc1ccc(-n2nnnc2SCCNS(=O)(=O)c2ccccc2)cc1C,,-14.2,inactive,
Cc1cnc(C(=O)NNC(=O)c2ccc(Br)cc2)cn1,14.5% (inactive),,,
O=C(NCCNC1CCCCC1)c1ccco1,10.1% (inactive),17.5,,
Cc1ccc(S(=O)(=O)Nc2c(O)c3ccccc3oc2=O)cc1C,,6.35,inactive,
N#Cc1ccccc1OCC(=O)Nc1ccc2c(c1)OCCCO2,,0.833,inactive,
O=c1c(Cl)c(NCc2ccc(F)cc2Cl)cnn1C12CC3CC(CC(C3)C1)C2,,-5.4,inactive,
CN1CCN(c2oc(-c3ccco3)nc2S(=O)(=O)c2ccccc2)CC1,,0.475,inactive,
Cc1ccc(Cl)cc1NC(=O)CNC(=O)N1CC(=O)Nc2ccccc21,3.66% (inactive),-12.7,,
COc1cc(C=O)ccc1OC(=O)c1ccncc1,,-18.5,inactive,
Cc1ccc(SCc2nc3ccccc3n2CC(=O)Nc2ccc(Cl)cc2)cc1,,-17.3,,11.6 µM (active)
Cc1cccc(Cc2c(C)[nH]c(=O)c(C#N)c2C)c1,-17.3% [at 9.22 µM] (inactive),-1.36,,
O=C(NCCCN1CCCC1=O)c1cc(S(=O)(=O)N2CCOCC2)ccc1Cl,-23.3% (inactive),15,,
COc1ccccc1CNC(=O)COC(=O)c1cc(C)oc1C,4.54% (inactive),0.0455,,
Nc1ncc(Br)cc1S(=O)(=O)Nc1ccccc1F,-1.29% (inactive),,,

SMILES,"lipid storage change, negative = inhibition",cell number change [%],outcome,Potency
CCC(C)(C)NC(=O)CN(C(=O)C(=O)Nc1ccc2c(c1)OCCO2)C1CC1,,-1.67,,1.16 µM (active)
O=C(C1CCN(Cc2cccs2)CC1)N1CCN(Cc2ccc3c(c2)OCO3)CC1,2.29% (inactive),20.4,,
CCOC(=O)C1CCN(C(c2cccc(F)c2)c2sc3nc(C)nn3c2O)CC1 (stereo unspecified),,9.03,inactive,
CCCNC(=O)c1ccc(N2CCC3(CC2)CC(c2ccccc2)=NO3)c(NC(=O)c2ccco2)c1,,-21.9,,5.17 µM (active)
COc1ccc(/C=N\Nc2ccccc2[N+](=O)[O-])c(C(=O)O)c1OC,12.5% (inactive),2.19,,
CC12CN3CC(C)(CN(C1)C3c1ccccc1F)C2 (stereo unspecified),4.33% (inactive),,,
CCN1CCCC(OC(=O)Nc2ccccc2)C1 (stereo unspecified),,-14.2,inactive,
CC1CN(C(=O)Cn2c(=O)oc3ccccc32)CC(C)O1 (stereo unspecified),,13.4,inactive,
O=C(C1=C(O)C(=O)N(CC2CCCO2)C1c1cccc(O)c1)c1ccco1 (stereo unspecified),-14% (inactive),-19.7,,
COc1ccc(C(C)=O)cc1COC(=O)c1cc(=O)c2ccccc2o1,,5.13,,18.4 µM (active)
CCOC(=O)c1ccc(CNC(=O)C(Cc2c[nH]c3ccccc23)NC(C)=O)o1 (stereo unspecified),,,inactive,
CCCCNC(=O)C1CCCN1C(=O)NC1CCCCC1 (stereo unspecified),-1.43% (inactive),9.73,,
C/C=N/NC(=O)c1cc(Br)ccc1O,9.52% (inactive),5.04,,
Cc1ccc(C)c(CN2CCC(CNC(=O)Nc3ccc(F)c(Cl)c3)CC2)c1,-20.7% (inactive),-7.91,,
CC1(C)c2ssc(=S)c2-c2ccccc2N1C(=O)c1ccco1,,1.38,,8.2 µM (active)
COc1cc(F)c(C2=CC(=O)C[C@H](c3ccc(F)cc3)C2)cc1F,,-1.88,,0.731 µM (active)
CCCCNC(=S)NNC(=O)c1cccnc1,5.02% (inactive),0.804,,
NS(=O)(=O)c1ccc(CNC(=O)CSc2nc3ccc(Cl)cc3[nH]2)cc1,,-16.1,inactive,
CSc1cccc(CNC(=O)CC2C(=O)NCCN2CC(C)(C)C)c1 (stereo unspecified),10.7% (inactive),22,,
Cc1cc(C)cc(C(=O)/C=C2\NC(=O)CS2)c1,-9.56% (inactive),,,
O=C1c2ccccc2C(=O)c2c(NCCCN(CCO)CCO)cccc21,13.2% [at 9.22 µM] (inactive),7.53,,
CN(C)c1ccc(-c2ccc3c(=O)c4ccccc4n(C)c3c2)cn1,,-7.49,,23.1 µM (active)
CCCN1CCc2c(sc(NC(=O)c3ccc(S(=O)(=O)N(C)c4ccccc4)cc3)c2C(=O)NC)C1,,-17.2,,4.11 µM (active)

# Source: PubChem BioAssay AID2685 (National Center for Advancing Translational Sciences (NCATS), 2010)
